# Source: PubChem (The Scripps Research Institute Molecular Screening Center)
# The full list was thinned out, with hits kept by preference.
# TTR transcr act = TTR transcription activators in neuroblastoma reporter cells, primary screen, cell-based, luminescence, SH-SY5Y, TTR promoter Gaussia luciferase. 100% = recombinant luciferase protein wells. activation, % at 16.7 µM. 92,000 compounds, 1.3% hits;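 active = activation above the mean of all tested compounds plus 3 SD, cut at about 9.5% in these data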;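 also: cells exposed to compounds for one day before reading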
# TTR inh HuH7 = TTR promoter reporter inhibitors in hepatoma cells, counter-screen for TTR transcription activator project, cell-based, luminescence, HuH7 hepatoma; shares compounds with TTR transcr act; HuH7 TTR promoter-Gaussia luciferase reporter; inhibition, % at 16.7 µM; 1,100 compounds, 4% hits; AID 1117279, 2014;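 active = average inhibition above the solvent-only control wells' mean plus 3 SD, cut at about 15% in these data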;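 also: inhibitors lower well luminescence so higher value means more inhibition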
# TTR up confirm = TTR transcription activators, retest, confirmation, cell-based, luminescence, SH-SY5Y, triplicate. shares compounds with TTR transcr act. SHSY5Y TTR promoter Gaussia luciferase; 100% = purified Lucia enzyme wells, no cells. activation, % at 16.7 µM. 1,100 tested, under 10 active. AID 1117280, 2014;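 active = mean activation above a set limit taken from the earlier primary screen, cut at about 11% in these data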
# Hits are given with their value; – = inactive.
SMILES,TTR transcr act,others
CC1(C)CC(=O)c2cnc(NC(=O)CSC(=S)N3CCCCC3)nc2C1,–,
CCNC(=S)N/N=C/c1cccc(C)c1,–,
COc1nc(-c2ccccc2)ncc1S(=O)(=O)c1ccccc1,–,
Cc1cnc(NC(=O)CCCc2nc3ccccc3s2)s1,12.6,TTR inh HuH7=15.9;TTR up confirm=–
COc1ccc(S(=O)(=O)Nc2ccccc2)cc1OC,–,
CC(=O)C1C(=O)c2c(cccc2[N+](=O)[O-])C1=Nc1ccc(S(N)(=O)=O)cc1 (configuration not stated),–,
O=C(COC(=O)/C=C/c1ccc(F)cc1)NC1CCCCCC1,10,TTR inh HuH7=–;TTR up confirm=–
O=C(OCc1cn(Cc2cc(F)ccc2F)nn1)N1CCOCC1,–,
CC1CC(C)CN(C(=O)c2cccc(NC(=O)CC3SC(N4CCCCC4)=NC3=O)c2)C1 (configuration not stated),–,
CCCCCN(C(=O)CCC(=O)OC(C)C(=O)c1ccc(CC)cc1)c1c(N)n(CCCC)c(=O)[nH]c1=O (configuration not stated),–,
Cn1c(=O)c2c(nc(SCC(=O)c3ccc(F)cc3)n2C)n(C)c1=O,–,
COc1ccc(C2=NOC(C(=O)Nc3cccnc3Cl)C2)cc1 (configuration not stated),–,
Cc1nn(C(C)C)c(C)c1CN1CCCC(C(=O)c2cccc(OC(C)C)c2)C1 (configuration not stated),–,
c1cncc(CNc2nc(N3CCOCC3)nc(N3CCOCC3)n2)c1,–,
CC12CC3(C)CC(C)(C1)CC(C(=O)NC(=S)N1CCOCC1)(C2)C3,–,
CCS(=O)(=O)C(=C1Nc2ccccc2N1)S(=O)(=O)CC,21,TTR inh HuH7=–;TTR up confirm=–
COC(=O)[C@]12C[C@H](CC(=O)NCC3CCCCC3)C(=O)N(Cc3ccc4c(c3)OCO4)C1=C[C@H](C(C)C)O[C@@H]2C1CC1,–,
Cc1onc(NC(=O)NC(=O)c2c(Cl)cccc2Cl)c1Br,–,
Cc1cccc(-n2c(SCC(=O)N3CCN(c4ccccn4)CC3)nnc2N2CCOCC2)c1,–,
O=c1c2ccc(F)cc2nc2sc(Nc3ccc4c(c3)CCC4)nn12,–,
Cc1ccc(N/C=C2\CCCCC2=O)nc1,9.9,TTR inh HuH7=–;TTR up confirm=–
CC1(C)NC(=O)N(CC(=O)OCC(=O)c2ccc(Br)s2)C1=O,–,
COc1ccc(CNc2ncc(-c3ccccc3)n2C)c(OC)c1OC,11,TTR inh HuH7=–;TTR up confirm=–
CCCc1nc2sc3c(c2c(=O)[nH]1)CCCC3,–,
CCN1C(=O)[C@H]2[C@H]3CN=C(SCc4ccc(C(=O)OC)cc4)N3[C@@](Cc3ccccc3)(C(=O)OC)[C@H]2C1=O,–,
SMILES,TTR transcr act,others
COc1ccccc1NS(=O)(=O)c1cc(NC(C)=O)ccc1N1CCCCC1,–,
Nc1ccc(CCCC(=O)NCc2cccnc2)cc1,–,
CC(NC(=O)c1cc2ccc(C(F)(F)F)cc2nc1N)c1cccc2ccccc12 (configuration not stated),–,
CC(C)CN1C(=O)C[C@@]2(C(=O)N(C)c3ccc(NS(=O)(=O)C4CCCCC4)cc32)C1c1ccccc1 (some centres not stated),–,
CN1C(c2ccccc2)CC2CN(c3ccccc3)C(=O)C21 (configuration not stated),–,
CCC[C@H]1[C@@H](NC(=O)c2cccc(C)c2)CC[C@@]23CCCN2C(=O)CCC[C@@H]13,–,
COc1cccc(C(=O)OCC(=O)N2CCc3ccccc32)c1OC,12,TTR inh HuH7=–;TTR up confirm=–
CN(C)[C@@H]1CCN(c2cccc3c2S(=O)(=O)N2CC[C@@H](C2)O3)C1,–,
COc1ccc(S(=O)(=O)N(C)C[C@H]2Oc3c(NS(=O)(=O)c4ccc(F)cc4)cccc3C(=O)N([C@H](C)CO)C[C@@H]2C)cc1,–,
O=C(CSc1oc(-c2ccco2)nc1S(=O)(=O)c1ccccc1)NCC1CCCO1 (configuration not stated),11.7,TTR inh HuH7=–;TTR up confirm=–
CN1CCN(C(=O)/C(=C\c2cccs2)NC(=O)c2ccco2)CC1,9.7,TTR inh HuH7=–;TTR up confirm=–
Cc1cccc(NC(=O)CCCSc2nc3ccccc3[nH]2)c1,–,
O=C(NCCc1c[nH]c2ccccc12)OCc1cn(-c2ccc(F)cc2F)nn1,–,
CC(=O)CC(=O)Nc1ccc2ccccc2c1,–,
CSC1=NCCN1C(=O)Cc1ccc(-c2ccccc2)cc1,–,
Nn1cc(-c2ccccc2)nc1SCC(=O)Nc1ccc2c(c1)OCO2,13.5,TTR inh HuH7=–;TTR up confirm=–
Cc1cc(C(=O)OCC(=O)Nc2cccc(S(=O)(=O)N(C)C)c2)c2ccccc2n1,–,
COc1ccc(C(=O)Nc2cccc([N+](=O)[O-])c2)cc1Br,15.4,TTR inh HuH7=–;TTR up confirm=–
CCCCn1nc2cc(C(=O)NC3CCc4ccccc43)ccc2c1OCC (configuration not stated),–,
CCC[C@H]1[C@@H](NC(=O)c2cccc(Cl)c2)CC[C@@]23CCCN2C(=O)CCC[C@@H]13,–,
O=C(CCn1cccn1)Nc1ccc(-c2ccno2)cc1,–,
CCS(=O)(=O)N1CCN=C1SCc1ccccc1,–,
CCN(C[C@H]1N[C@@](Cc2ccccc2)(C(=O)OC)[C@H]2C(=O)N(Cc3ccccc3)C(=O)[C@@H]12)C(C)=O,11.7,TTR inh HuH7=–;TTR up confirm=–
CC12CC3CC(C)(C1)CC(C(=O)NC(=S)N1CCCCC1)(C3)C2,14.0,TTR inh HuH7=–;TTR up confirm=–
Cn1c(=O)c2c(ncn2CC(=O)N2CCN(S(=O)(=O)c3ccc(F)cc3)CC2)n(C)c1=O,–,
SMILES,TTR transcr act,others
Cc1ccccc1NC(=O)/C(=C\c1cccs1)NC(=O)c1ccco1,–,
CCOc1ccc(Oc2nc(NCC(C)C)nc(OC)n2)nn1,–,
Nc1nonc1C(=O)NCCNc1ccc([N+](=O)[O-])cc1,–,
CN1C(=O)C(O)(CC(=O)c2cccs2)c2ccccc21 (configuration not stated),18.2,TTR inh HuH7=–;TTR up confirm=–
COC(=O)[C@]12CCCCC=C1N(Cc1ccc(OC)cc1)C(=O)[C@@H]2CC(=O)N1CCCC1,–,
COc1cc2c(=O)n(CC3CCCO3)c(=O)n(CC(=O)Nc3ccc(F)cc3F)c2cc1OC (configuration not stated),–,
O=[N+]([O-])c1ccc(-c2cn3c(n2)CCC3)cc1,–,
CC(C)(C)CCN1CCC[C@H](NC(=O)COc2ccc(F)c(Cl)c2)C1,–,
COc1cccc(C(O)c2nccn2Cc2ccccc2)c1OC (configuration not stated),–,
Cc1nnc(SCC(=O)NC23CC4CC(CC(C4)C2)C3)s1,–,
O=C(C1CCN(c2nc(-c3ccc(Br)cc3)cs2)CC1)N1CCNCC1,–,
CCOC(=O)c1cc(C(=O)NN)c(C)nc1C,–,
CC(C)N1CCCCC(NC(=O)c2ccc(-c3ccccc3)cc2)C1=O (configuration not stated),–,
CCOC(=O)N/N=C/c1ccccc1OCc1ccc(Cl)cc1,–,
O=C1NC(c2ccc(Br)cc2)Oc2ccccc21 (configuration not stated),–,
COC(=O)[C@]12C[C@H](CC(=O)NCCCCc3ccccc3)C(=O)N(Cc3cccc4ccccc34)C1=C[C@H](COCc1ccccc1)O[C@@H]2C,–,
COc1ccc(-c2cc(=O)[nH]c(N3CCN(Cc4ccccc4)CC3)n2)cc1,–,
C/C(=N\NC(=O)C(N)=O)c1cccc([N+](=O)[O-])c1,–,
O=C(CSc1nc2ccccc2s1)Nc1ccc2c(c1)OCO2,–,
